Reference: PubChem BioAssay AID1159580 (chemical genetic matrix, 2015)
Hit rate of the full screen: of about 5,500 compounds, about 2,000 (36%) were called active. Inconclusive results (about 18%) are left out. Cut-off read from the data, not from the text of the source: active = normalized growth mostly below about 0.91 (no sharp cut-off); inconclusive = no clear call, values can overlap the other calls; inactive = mostly above about 0.92. The list shows a part of the results.

Test: chemical genetic growth profiling, strain panel (AID 1159580);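 note: tested at 20 µM; growth read once vehicle control cultures reached saturation at 30 °C; 1 = growth at the plate median or of vehicle wells; lower values mean less growth of the strain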
Settings: S. cerevisiae deletion strains, growth OD

Measured: normalized growth

COC(=O)/C(C)=C\CC12OC(C)(C)C3CC(C=C4C(=O)c5c(OC)c6c(c(CC=C(C)C)c5OC431)OC(C)(CCC=C(C)C)C=C6)C2=O (centres undefined)
inactive: locus YAL021C, strain ccr4, active compounds read low 0.991 | locus YAL026C, strain drs2, active compounds read low 1.02 | locus YAL030W, strain snc1, active compounds read low 1.03 | locus YBL061C, strain skt5, active compounds read low 1.02 | locus YBR009C, strain hhf1, active compounds read low 0.999 | locus YBR021W, strain FUR4, active compounds read low 1.03 | locus YBR023C, strain chs3, active compounds read low 1.01 | locus YBR171W, strain sec66, active compounds read low 1.03 | locus YBR229C, strain ROT2, active compounds read low 1.01 | locus YBR231C, strain swc5, active compounds read low 1.03 | locus YBR279W, strain paf1, active compounds read low 1.01 | locus YCL011C, strain gbp2, active compounds read low 1.02 | locus YCL016C, strain dcc1, active compounds read low 1.01 | locus YCL029C, strain bik1, active compounds read low 0.983 | locus YCL061C, strain MRC1, active compounds read low 1.01 | locus YCL069W, strain vba3, active compounds read low 1.02 | locus YCR088W, strain abp1, active compounds read low 1.02 | locus YDL005C, strain med2, active compounds read low 1.03 | locus YDL035C, strain GPR1, active compounds read low 0.964 | locus YDL040C, strain nat1, active compounds read low 1.01 | locus YDL074C, strain BRE1, active compounds read low 0.963 | locus YDL101C, strain DUN1, active compounds read low 1.01 | locus YDL185W, strain tfp1, active compounds read low 1.01 | locus YDL192W, strain arf1, active compounds read low 0.987 | locus YDR001C, strain nth1, active compounds read low 1.02 | locus YDR069C, strain doa4, active compounds read low 1.03 | locus YDR101C, strain arx1, active compounds read low 0.989 | locus YDR137W, strain rgp1, active compounds read low 0.946 | locus YDR150W, strain NUM1, active compounds read low 1.01 | locus YDR159W, strain sac3, active compounds read low 1.06 | locus YDR162C, strain NBP2, active compounds read low 0.941 | locus YDR195W, strain ref2 1.02 | locus YDR297W, strain sur2, active compounds read low 1.04 | locus YDR318W, strain mcm21, active compounds read low 0.982 | locus YDR334W, strain swr1, active compounds read low 1.02 | locus YDR335W, strain msn5, active compounds read low 1.02 | locus YDR388W, active compounds read low 0.985 | locus YDR392W, strain spt3, active compounds read low 0.966 | locus YDR502C, strain sam2, active compounds read low 0.979 | locus YEL003W, strain gim4, active compounds read low 1.01 | locus YEL037C, strain rad23, active compounds read low 1.01 | locus YEL061C, strain CIN8 (second series), active compounds read low 1.02 | locus YEL061C, strain CIN8, active compounds read low 1 | locus YER015W, strain faa2, active compounds read low 1.02 | locus YER016W, strain bim1, active compounds read low 1.01 | locus YER110C, active compounds read low 0.988 | locus YER111C, strain swi4, active compounds read low 1.02 | locus YER155C, strain BEM2 (second series), active compounds read low 1.02 | locus YER155C, strain BEM2, active compounds read low 1.01 | locus YER167W, strain BCK2, active compounds read low 0.993 | locus YFR010W, strain ubp6, active compounds read low 1.03 | locus YGL078C, strain dbp3, active compounds read low 0.989 | locus YGL086W, strain mad1, active compounds read low 0.974 | locus YGL167C, strain pmr1, active compounds read low 1.02 | locus YGL173C, strain kem1, active compounds read low 1.02 | locus YGL227W, strain vid30, active compounds read low 1.02 | locus YGL240W, strain doc1, active compounds read low 1.02 | locus YGL248W, strain PDE1, active compounds read low 0.986 | locus YGL253W, strain hxk2, active compounds read low 1.01 | locus YGR135W, strain pre9, active compounds read low 0.997 | locus YGR252W, strain gcn5, active compounds read low 0.987 | locus YHR013C, strain ard1, active compounds read low 0.996 | locus YHR027C, strain rpn1, active compounds read low 1.02 | locus YHR030C, strain SLT2, active compounds read low 1 | locus YHR079C, strain IRE1 (second series), active compounds read low 1 | locus YHR094C, strain hxt1, active compounds read low 1.01 | locus YHR129C, strain ARP1, active compounds read low 0.985 | locus YHR142W, strain chs7, active compounds read low 1.04 | locus YHR200W, strain rpn10, active compounds read low 0.991 | locus YIL066C, strain RNR3, active compounds read low 0.96 | locus YIL073C, strain SPO22, active compounds read low 0.878 | locus YIL125W, strain kgd1, active compounds read low 0.992 | locus YIR030C, strain dcg1, active compounds read low 0.989 | locus YJL092W, strain hpr5, active compounds read low 1.02 | locus YJL095W, strain BCK1 (second series), active compounds read low 1.01 | locus YJL095W, strain BCK1, active compounds read low 0.961 | locus YJL115W, strain asf1, active compounds read low 1.03 | locus YJL129C, strain trk1, active compounds read low 0.987 | locus YJL134W, strain LCB3, active compounds read low 1 | locus YJL154C, strain vps35, active compounds read low 1.02 | locus YJL164C, strain tpk1, active compounds read low 0.988 | locus YJL166W, strain qcr8, active compounds read low 1.01 | locus YJL168C, strain set2, active compounds read low 0.982 | locus YJL187C, strain SWE1 (second series), active compounds read low 0.976 | locus YJL187C, strain SWE1, active compounds read low 1.01 | locus YJR043C, strain POL32, active compounds read low 0.998 | locus YJR075W, strain HOC1, active compounds read low 0.999 | locus YKL009W, strain mrt4, active compounds read low 0.964 | locus YKL068W, active compounds read low 0.992 | locus YKL085W, strain MDH1 (second series), active compounds read low 0.993 | locus YKL085W, strain MDH1, active compounds read low 0.993 | locus YKL160W, strain elf1, active compounds read low 1.02 | locus YKR001C, strain vps1, active compounds read low 0.97 | locus YKR026C, strain gcn3, active compounds read low 1.02 | locus YKR091W, strain srl3, active compounds read low 1.01 | locus YLL001W, strain dnm1, active compounds read low 1 | locus YLL026W, active compounds read low 1.01 | locus YLL041C, strain sdh2, active compounds read low 1.02 | locus YLR027C, strain aat2, active compounds read low 1.01 | locus YLR039C, strain RIC1, active compounds read low 0.893 | locus YLR058C, strain SHM2, active compounds read low 0.993 | locus YLR102C, strain apc9, active compounds read low 1 | locus YLR221C, strain rsa3, active compounds read low 1.02 | locus YLR258W, strain gsy2, active compounds read low 1.03 | locus YLR262C, strain YPT6 (second series), active compounds read low 0.993 | locus YLR262C, strain YPT6, active compounds read low 0.986 | locus YLR268W, strain sec22, active compounds read low 0.961 | locus YLR320W, strain mms22, active compounds read low 1.01 | locus YLR330W, strain CHS5, active compounds read low 1.01 | locus YLR342W, strain FKS1 (second series), active compounds read low 0.977 | locus YLR342W, strain FKS1, active compounds read low 1.03 | locus YLR357W, strain rsc2, active compounds read low 1.01 | locus YLR370C, strain arc18, active compounds read low 1.01 | locus YLR371W, strain rom2, active compounds read low 1.02 | locus YLR384C, strain iki3, active compounds read low 1.01 | locus YLR418C, strain cdc73, active compounds read low 0.941 | locus YML016C, strain PPZ1, active compounds read low 0.994 | locus YML032C, strain rad52, active compounds read low 1 | locus YML120C, strain ndi1, active compounds read low 1.01 | locus YML124C, strain tub3, active compounds read low 0.994 | locus YMR058W, strain fet3, active compounds read low 1.02 | locus YMR078C, strain ctf18, active compounds read low 0.999 | locus YMR125W, strain sto1, active compounds read low 1.02 | locus YMR129W, active compounds read low 1.02 | locus YMR205C, strain PFK2, active compounds read low 0.993 | locus YMR223W, strain ubp8, active compounds read low 0.981 | locus YMR231W, strain pep5, active compounds read low 0.99 | locus YMR263W, strain SAP30, active compounds read low 1 | locus YMR307W, strain GAS1, active compounds read low 1.08 | locus YNL067W, strain RPL9B, active compounds read low 0.988 | locus YNL071W, strain lat1, active compounds read low 1.02 | locus YNL128W, strain TEP1, active compounds read low 0.991 | locus YNL209W, strain ssb2, active compounds read low 1.01 | locus YNL233W, strain BNI4, active compounds read low 0.988 | locus YNL248C, strain rpa49, active compounds read low 1.03 | locus YNL250W, strain rad50, active compounds read low 0.985 | locus YNL271C, strain bni1, active compounds read low 0.982 | locus YNL298W, strain CLA4, active compounds read low 0.976 | locus YNL307C, strain MCK1, active compounds read low 0.997 | locus YNL322C, strain KRE1 (second series), active compounds read low 1.01 | locus YNL322C, strain KRE1, active compounds read low 1 | locus YNR049C, strain mso1, active compounds read low 1.02 | locus YNR052C, strain pop2, active compounds read low 0.983 | locus YOL012C, strain htz1 0.825 | locus YOL147C, strain pex11, active compounds read low 0.991 | locus YOR001W, strain rrp6, active compounds read low 1.03 | locus YOR061W, strain CKA2, active compounds read low 0.984 | locus YOR069W, strain VPS5, active compounds read low 0.996 | locus YOR070C, strain gyp1, active compounds read low 1 | locus YOR080W, strain dia2, active compounds read low 1.02 | locus YOR083W, strain WHI5, active compounds read low 0.99 | locus YOR106W, strain vam3, active compounds read low 1 | locus YOR136W, strain idh2, active compounds read low 0.994 | locus YOR144C, strain elg1, active compounds read low 0.995 | locus YOR184W, strain ser1, active compounds read low 0.978 | locus YOR265W, strain rbl2, active compounds read low 1.01 | locus YOR270C, strain vph1, active compounds read low 1.05 | locus YOR290C, strain snf2, active compounds read low 0.991 | locus YOR316C, strain cot1, active compounds read low 0.986 | locus YPL051W, strain arl3, active compounds read low 0.995 | locus YPL078C, strain atp4, active compounds read low 1.03 | locus YPL106C, strain sse1, active compounds read low 1.01 | locus YPL240C, strain hsp82, active compounds read low 1.02 | locus YPL241C, strain CIN2, active compounds read low 1 | locus YPR119W, strain clb2, active compounds read low 0.992 | locus YPR141C, strain kar3, active compounds read low 0.985 | locus YPR163C, strain tif3, active compounds read low 0.975 | locus YPR167C, strain met16, active compounds read low 0.972 | strain wtn01, active compounds read low 0.984
